High-throughput results as filed in PubChem BioAssay.
The list is not random: actives were taken first. Their share in the collection is about 19%.
IL-1B inflam inh: qHTS for Inhibitors of Inflammasome Signaling: IL-1-beta AlphaLISA Primary Screen. 360,000 compounds, 4.7% hits. activity change, % at 57.5 µM. THP-1 LPS/ATP IL-1B secretion, AlphaLISA, 16 h; active compounds read low; in the data active means activity change below about -50%; inconclusive means mostly about -30% to -49%
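THP-1 cells pretreated 1 hr with compounds (up to 57.5 uM final), then stimulated with LPS (250 ng/mL final) plus ATP (1.25 mM final); secreted IL-1B measured by AlphaLISA after 16 hr, decreased signal indicating inhibition.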
HT1080NT lethal: qHTS for induction of synthetic lethality in tumor cells producing 2HG: qHTS for the HT-1080-NT fibrosarcoma cell line; HT-1080-NT fibrosarcoma viability, CellTiter-Glo ATP luminescence, 48 h; Potency, µM (series often up to 46.1 µM), hits mostly cytotoxic; 360,000 compounds, 1.6% hits;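 further: NT is the 2HG producing partner of a matched IDH1 knockdown line; nearly all actives have a fitted effect of over 55% in size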
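HT-1080-NT fibrosarcoma cells (2HG-overproducing), 750 cells/well in RPMI with 5% FBS, dosed after 2 h and incubated 48 h at 37C. CellTiter-Glo luminescence normalized to DMSO and no-cell wells; concentration-response curves fitted and classed.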
HT1080 IDH1KD tx: qHTS for induction of synthetic lethality in tumor cells producing 2HG: qHTS for the HT-1080-IDH1KD cell line; Potency, µM (top dose mostly 46.1 µM), most hits filed as cytotoxic; HT-1080 IDH1 knockdown viability, ATP luminescence, 48 h; 360,000 compounds, 2% hits
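% activity derives from luminescence (CellTiter-Glo), normalised to DMSO and no-cell wells. HT-1080-IDH1KD cells, 750/well, had 48 h compound exposure at 37 °C.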
TDP1 cell noCPT: qHTS for Inhibitors of human tyrosyl-DNA phosphodiesterase 1 (TDP1): qHTS in cells in absence of CPT | DT40 Tdp1-/- hTDP1 cells, no CPT, ATP luminescence, 48 h | Potency, µM (highest dose often 46.2 µM), actives largely listed as inhibitors | 420,000 compounds, 15% hits | AID 686978, 2013; further: nearly all actives have a fitted effect of over 55% in size
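Growth kinetics read by CellTiter-Glo luminescence after ≥48 hr at 37 °C. Cells: DT40 Tdp1-/- stably carrying human TDP1, 400 per well, compound exposure in the absence of CPT (DMSO vehicle).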
DT40 TDP1 CPT: qHTS for Inhibitors of human tyrosyl-DNA phosphodiesterase 1 (TDP1): qHTS in cells in presence of CPT. Potency, µM (titrated, usually from 46.2 µM), usual class: inhibitors. 420,000 compounds, 12% hits. chicken DT40 Tdp1-/-;hTDP1 cells + 20 nM CPT, ATP luminescence, 48 h; further: nearly all actives have a fitted effect of over 55% in size
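Chicken DT40 Tdp1-/- cells complemented with human TDP1, 400 cells/well, exposed to compounds plus 20 nM camptothecin for at least 48 h at 37 C; viability read as ATP content by CellTiter-Glo luminescence.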
Numbers stand for hits; 0 = inactive; ? = inconclusive; - = no result given; [ ] = dose if it differs, or a comment. Unless noted, the call rests on the fitted dose curve; in most records, active means well fitted curve in the direction sought with a large enough effect; inconclusive means small, poorly fitted or top-dose-only effect, or another doubt; inactive means no such curve, though single readings can be large; an effect the other way counts as inactive or inconclusive.

SMILES	IL-1B inflam inh	HT1080NT lethal	HT1080 IDH1KD tx	TDP1 cell noCPT	DT40 TDP1 CPT
Cc1ccc(OCC(=O)NNc2c3ccccc3nc3ccccc23)cc1	0	0	0	16µM	?
Cc1ccc(NC(=O)c2sccc2SCc2cccc(C(F)(F)F)c2)cc1	0	0	?	18µM	18µM
CC(=O)Nc1ccc(S(=O)(=O)n2cnc3cc(C)c(C)cc32)cc1	0	?	0	18.4µM	8.2µM
COc1ccc(OC)c2c(C)cc(N3CCCCCC3)nc12	0	0	0	9.2µM	?
CCCc1cc(=O)[nH]c(SCC(=O)Nc2ccc(OC)c(S(=O)(=O)N3CCCCC3)c2)n1	0	0	0	0	?
COC(=O)c1sccc1NC(=O)c1ccc(Br)s1	0	0	0	0	0
CCn1cc(C2=NOC(C(=O)Nc3cccc(C(C)=O)c3)C2)c(C)n1 (stereo not drawn)	0	0	0	?	16µM
COc1cc(NC(=O)COC(=O)C2CC(O)CN2S(=O)(=O)c2ccc(Cl)cc2)c(C)cc1[N+](=O)[O-] (stereo not drawn)	0	0	0	0	0
CCN(CC)S(=O)(=O)c1cccc(C(=O)N/N=C/c2ccccc2OCC(=O)O)c1	0	0	0	0	0
Cc1cc(C)c(Cn2c(C3CC(=O)N(c4ccc(F)cc4)C3)nc3ccccc32)c(C)c1 (stereo not drawn)	-	-	-	?	0
CCN(c1ccccc1)S(=O)(=O)c1cc(C(=O)Nc2ccc(Br)cc2)ccc1F	?	?	?	21µM	21µM
COCCNC(=S)NCCc1ccc(Cl)cc1Cl	0	0	0	0	0
O=C(N/N=C\c1ccccc1F)c1ccc(-c2ccccc2)cc1	0	0	0	0	0
CCOc1ccc(CCN2C(=S)N([C@@H](CC(C)C)CN3CCC[C@@H]3CN3C(=S)NC[C@@H]3CC(C)C)C[C@@H]2CC(C)C)cc1	0	0	0	?	?
Nc1ccn([C@@H]2O[C@H](CNC(=O)[C@H]3CCC(=O)N3)[C@@H](O)[C@H]2O)c(=O)n1	0	0	0	0	0
C#CCOCCOCCOCCNc1nc(N2CCOCC2)nc(N2CCN(C(=O)CCCCCCCCCCNC(=O)[C@H](CO)n3cc(CCCSC)nn3)CC2)n1	0	0	0	?	23.1µM
CCc1nn(CC(=O)Nc2c(C)cccc2C)c(=O)c2cc3sccc3n12	-	-	-	0	0
CCn1c(CNC(=O)Cc2ccc(OC)cc2)nnc1SCC(=O)Nc1ccc(C(=O)O)cc1	0	0	0	0	0
Cc1ccccc1NC(=S)Nc1ccc2[nH]c(=O)[nH]c2c1	0	0	0	0	0
c1ccc2[nH]c(CCCCCc3nc4ccccc4[nH]3)nc2c1	0	0	?	?	?
FC(F)(F)c1cccc(NC(=S)Nc2cccc(NC(=S)Nc3cccc(C(F)(F)F)c3)n2)c1	-86	?	23µM	21µM	29µM
COc1ccc(N=c2scc(-c3ccc(OC)cc3)n2CCO)cc1	?	0	0	9.2µM	21µM
O=C(O)c1ccc(NS(=O)(=O)c2cccc(S(=O)(=O)c3ccc(Cl)c(Cl)c3)c2)cc1	0	0	0	0	0
COc1cc(C)ccc1OCCSc1nc(-c2cccc(C)c2)nc2cc(=O)[nH]n12	-	-	-	21µM	16µM
CC1=C([N+](=O)[O-])C(c2ccc(Cl)cc2)NC(=O)N1C (stereo not drawn)	0	0	0	5.8µM	6.5µM
Cc1ccc(NC2=NCC(Cc3ccc(Br)cc3)S2)cc1 (stereo not drawn)	-96	?	?	?	?
COc1cc(N(C)C)c(OC)cc1/C=C/c1ccnc2ccccc12	-	-	-	10µM	10µM
CCOC(=O)c1c(C)[nH]c(C)c1C(=O)COC(=O)/C=C/c1ccc(OC(F)F)cc1	-54	0	?	?	?
CCOC(=O)c1ccc(NC(=O)CSc2nc3c(c(=O)n2-c2ccccc2OC)SCC3)cc1	0	0	0	12µM	?
NC(=O)C1(N2CCCCC2)CCN(CC(=O)Nc2ccccc2Sc2ccccc2)CC1	-79	0	0	?	?
